Only some compounds are listed: those with a hit (about 2.3% of all), similar ones and a draw of the others.
C diff HTS – inhibitors of Clostridium difficile growth | Clostridium difficile clinical isolate growth, OD600, 24 h; hits give low values | growth activity, negative = inhibition, % at 16 µg/mL (by protocol) | hit rate 0.25% among 86,000 | AID 1259249;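 active means mean growth activity at or below -80% and every replicate also at or below -80%; inconclusive means mean at or below -80% but some replicate above -80%; inactive means mean growth activity above -80%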;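 further: 0% = DMSO wells and -100% = levofloxacin 16 µg/mL wells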
Pf Dd2 inh – P. falciparum Dd2 growth inhibition; hit rate 2.3% among 94,000; SYBR Green, 72 h; hits give low values; activity change, % at 10 µM; in the data active means activity change below about -80%; inconclusive means no clear call, values can overlap the other calls
The depositor's hits bear a star; ? = inconclusive; nt = no result shown; ! = not confirmed by another sample.

SMILES | C diff HTS | Pf Dd2 inh
C[C@@H]1CCCCO[C@H](CN(C)C(=O)Nc2ccc(F)cc2)[C@H](C)CN([C@@H](C)CO)C(=O)c2cc(NC(=O)Cc3ccccc3)ccc2O1 | -1 | -82*
C[C@@H]1CN([C@@H](C)CO)S(=O)(=O)c2ccc(-c3ccccc3)cc2O[C@H]1CN(C)C(=O)Nc1ccccc1F | nt | -38
C[C@@H]1CN([C@H](C)CO)C(=O)Cc2cc(NS(=O)(=O)c3ccccc3)ccc2O[C@H]1CN(C)Cc1ccc2c(c1)OCO2 | -8 | -3
COc1ccc2c3c([nH]c2c1)[C@H](CO)N(CC1CC1)CC31CCN(S(=O)(=O)c2cccc(F)c2)CC1 | 8 | -90*
COc1cccc(C#Cc2cnc3c(c2)C(=O)N([C@@H](C)CO)C[C@@H](C)[C@@H](CN(C)C(=O)C2CCCCC2)O3)c1 | 3 | 0
COc1ccc(NC(=O)Nc2ccc3c(c2)C(=O)N([C@@H](C)CO)C[C@H](C)[C@H](CN(C)S(=O)(=O)c2ccc(F)cc2)OCCCC[C@@H](C)O3)cc1 | 5 | -85*
C[C@@H]1CCCCO[C@H](CN(C)C(=O)C2CCCCC2)[C@@H](C)CN([C@H](C)CO)C(=O)c2cc(NC(=O)Nc3ccc(F)cc3)ccc2O1 | 0 | 8
C[C@H]1CN([C@@H](C)CO)S(=O)(=O)c2ccc(/C=C/c3ccccc3)cc2O[C@H]1CN(C)CC1CC1 | 19 | -84*
O=C(C[C@H]1C=C[C@@H](NC(=O)c2ccccc2)[C@@H](CO)O1)NCc1ccc(Oc2ccccc2)cc1 | 4 | 16
COc1ccc2c3c(n(C)c2c1)[C@H](CO)NCC31CCN(Cc2ccc(-c3ccccn3)cc2)CC1 | -7 | -88*
C[C@@H]1CN([C@H](C)CO)C(=O)c2cc(/C=C/c3ccccc3)cnc2O[C@@H]1CN(C)C(=O)C1CC1 | 3 | -86*
CC(C)NC(=O)N1[C@H](CO)[C@H]2c3ccccc3N(C(=O)Nc3ccccc3)C[C@H]21 | -5 | -6
C[C@@H]1CN([C@@H](C)CO)C(=O)c2cccc(NC(=O)Nc3ccccc3)c2O[C@@H]1CN(C)C(=O)Nc1ccc(F)cc1 | -11 | -91*
COc1ccc2c3c(n(C)c2c1)[C@H](CO)NCC31CCN(CC2CCCC2)CC1 | 16 | -86*
C[C@@H]1CCCCO[C@H](CN(C)Cc2ccc3c(c2)OCO3)[C@H](C)CN([C@H](C)CO)C(=O)c2cc(NC(=O)Nc3cccc4ccccc34)ccc2O1 | 22 | -84*
CCCC(=O)N1CC2(C1)CN(C(=O)CN1CCOCC1)[C@@H](CO)c1c2c2ccc(OC)cc2n1C | -1 | -18
COc1ccc(S(=O)(=O)Nc2ccc3c(c2)C(=O)N([C@H](C)CO)C[C@@H](C)[C@H](CN(C)C(=O)C2CCCCC2)OCCCC[C@@H](C)O3)cc1 | -2 | -63
C[C@@H]1CCCCO[C@H](CN(C)C(=O)Nc2ccc(C(F)(F)F)cc2)[C@H](C)CN([C@H](C)CO)C(=O)c2cc(NC(=O)Cc3ccccc3)ccc2O1 | 6 | -86*
COc1ccc(NC(=O)N(C)C[C@@H]2OCCCC[C@@H](C)Oc3ccc(NC(=O)Cc4ccccc4)cc3C(=O)N([C@@H](C)CO)C[C@@H]2C)cc1 | -5 | -58
C[C@@H]1CN([C@H](C)CO)C(=O)c2cc(NC(=O)Nc3cccc4ccccc34)ccc2O[C@@H](C)CCCCO[C@H]1CN(C)S(=O)(=O)c1ccc(Cl)cc1 | 5 | ?
COCC(=O)N1CC2(C1)CN(Cc1cccc(OC)c1)[C@@H](CO)c1[nH]c3cc(OC)ccc3c12 | 1 | ?
C[C@H](CO)N1C[C@H](C)[C@H](CN(C)S(=O)(=O)c2ccc(F)cc2)OCCCC[C@H](C)Oc2ccc(NC(=O)Cc3ccccc3)cc2C1=O | -7 | -74
C[C@@H]1CCCCO[C@@H](CN(C)Cc2ccncc2)[C@@H](C)CN([C@H](C)CO)C(=O)c2cc(NC(=O)CCCCCC(=O)Nc3ccccc3N)ccc2O1 | -3 | -37
CCC(=O)N1CCC2(CC1)CN(S(=O)(=O)c1ccccc1)[C@H](CO)c1[nH]c3cc(OC)ccc3c12 | -13 | -86*
CCCNC(=O)C[C@@H]1CC[C@@H]2[C@H](COC[C@H](O)CN2C(=O)Nc2ccc(Cl)c(Cl)c2)O1 | -102*! | 0
SMILES | C diff HTS | Pf Dd2 inh
C[C@H](CO)N1C[C@H](C)[C@@H](CN(C)C(=O)Nc2ccc(C(F)(F)F)cc2)OCCCC[C@H](C)Oc2ccc(NC(=O)c3ccccc3)cc2C1=O | 9 | -51
C[C@@H]1CN([C@@H](C)CO)C(=O)c2cc(NC(=O)Cc3ccccc3)ccc2O[C@@H]1CN(C)Cc1ccc(C(=O)Nc2ccccc2N)cc1 | 3 | -86*
O=C(c1ccncc1)N1C[C@@H]2N[C@H](C1)C2c1ccc(/C=C/c2ccccc2)cc1 (stereo not given in full) | -1 | 2
CCNC(=O)[C@H]1[C@H](CO)[C@H]2Cn3c(ccc(-c4cccc(C(=O)N(C)C)c4)c3=O)[C@@H]1N2 | -5 | 86
CO[C@H]1CN(C)C(=O)c2ccc(NS(=O)(=O)CC(F)(F)F)cc2OC[C@H](C)N(C)C[C@@H]1C | 6 | -87*
C[C@@H]1CN([C@@H](C)CO)C(=O)c2cccc(NC(=O)c3nc4ccccc4s3)c2O[C@H]1CN(C)C(=O)Nc1ccc2c(c1)OCO2 | nt | -90*
Cc1ccc(-c2ccccc2[C@H]2[C@@H](C#N)N(C(=O)c3cccc(F)c3)[C@H]2CO)cc1 | -7 | -91*
CC=Cc1ccc2n(c1=O)C[C@H]1[C@H](CO)[C@@H](C(=O)NCCCN(C)C)[C@@H]2N1C(=O)c1ccccc1 (mixture of isomers) | 0 | 69
C[C@@H]1CN([C@H](C)CO)C(=O)c2ccccc2-c2ccccc2CO[C@@H]1CN(C)Cc1ccc(C(=O)O)cc1 | nt | 7
CO[C@@H]1CN(C)C(=O)c2ccc(NC(=O)c3ccc(F)cc3)cc2OC[C@H](C)N(C(=O)c2ccc(F)cc2)C[C@H]1C | nt | -40
CCCC#Cc1cnc2c(c1)C(=O)N([C@H](C)CO)C[C@@H](C)[C@@H](CN(C)C(=O)Nc1cccc(F)c1)O2 | 14 | -36
CO[C@@H]1CN(C)C(=O)c2cc(NS(C)(=O)=O)ccc2OC[C@@H](C)N(CCC(F)(F)F)C[C@@H]1C | nt | -3
C[C@@H]1CN([C@H](C)CO)C(=O)c2cc(NC(=O)Nc3ccc(C(F)(F)F)cc3)ccc2O[C@@H](C)CCCCO[C@@H]1CN(C)Cc1ccc(Cl)c(Cl)c1 | 17 | -87*
C[C@@H]1CN([C@@H](C)CO)S(=O)(=O)c2ccc(-c3ccc(C#N)cc3)cc2O[C@@H]1CN(C)CC1CC1 | -3 | -77
O=S(=O)(c1ccc(F)cc1)N1C[C@@H]2N[C@H](C1)C2c1ccc(/C=C/c2ccccc2)cc1 (stereo not given in full) | -99*! | -40
CCC(=O)N(C)C[C@H]1Oc2cc(C#CCOC)ccc2S(=O)(=O)N([C@@H](C)CO)C[C@@H]1C | -2 | -25
C[C@H](CO)N1C[C@H](C)[C@@H](CN(C)Cc2ccc(Oc3ccccc3)cc2)Oc2ccc(NC(=O)CCC(F)(F)F)cc2CC1=O | 1 | -41
O=C(O)C[C@H]1CC[C@H](NC(=O)CCN2CCCCC2)[C@@H](CO)O1 | -3 | 40
O=C(c1cccc(F)c1)N1CC(=O)N2[C@@H](CO)[C@H](c3ccc(-c4cccnc4)cc3)[C@@H]2C1 | 0 | 17
O=C([C@H]1[C@H](CO)[C@H]2Cn3c(ccc(-c4ccccc4)c3=O)[C@@H]1N2CCC(F)(F)F)N1CCOCC1 | -3 | 18
